Experimental data reported in PubChem BioAssay (NCI).
This is part of a sample that, as a whole, favours compounds with a hit. Of some 83,000 tested, about 20% had one in any assay.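 In brief: 96-well plates, 48 h treatment, single concentration, percent growth endpoint.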 The source made the active and inactive calls. How the source made its calls: active means growth percent below 10; inactive means the rest.

Test system: MDA-MB-468 breast
Assay: NCI-60 one-dose screen, 48 h (100 = growth as untreated, 0 = no growth, -100 = all killed)
Details: 10 µM unless noted

SMILES | growth
CCCCNc1ccc2c3c(cccc13)C(=O)N(c1cccc(-c3nn(-c4ccccc4)cc3-c3nc4ccccc4s3)c1)C2=O | 97.7% (inactive)
COc1ccc(-c2cc(-c3cc(OC)c(OC)c(OC)c3)[nH]c(=O)c2C#N)cc1 | 79.8% (inactive)
COc1cc(C2CC(c3ccc(Cl)cc3)=Nc3c(N)nc(N)nc3N2)ccc1Oc1nc(Nc2ccc(F)cc2)nc(N(C)C)n1 (stereo not drawn) | -22.4% (active)
O=C(O)CC1S/C(=N/N=C/c2nc3ccccc3s2)NC1=O (stereo not drawn) | 104% (inactive)
Cc1ccc(S(=O)(=O)N(CCn2ccnc2[N+](=O)[O-])CCn2ccnc2[N+](=O)[O-])cc1 | 96.4% (inactive)
N#CCc1nnc(NC(=O)c2ccc(-n3c(=O)[nH]c4ccccc4c3=O)cc2)s1 | 121% (inactive)
O=C(N/N=C/c1ccc(Br)o1)c1[nH]c2ccc(Br)cc2c1-c1ccccc1 | 5.25% (active)
COc1ccc(N=Nc2c(N)nn3c(-c4ccc([N+](=O)[O-])cc4)ccnc23)cc1 | 105% (inactive)
Cn1cc(-c2cc(N)n3nc(-c4c[nH]c5ccc(Cl)cc45)cc3n2)c2cc(Br)cnc21 | -93.6% (active)
CN1C(=O)C2(C(C#N)=C(c3ccc(Cl)cc3)Nc3c2c(-c2ccccc2)nn3-c2ccccc2)c2ccccc21 (stereo not drawn) | 95.4% (inactive)
Cc1nn(-c2ccccc2)c2nc(C)n(C(=O)N/N=C/c3ccccc3)c(=O)c12 | 115% (inactive)
CN1CCN(CCS(=O)(=O)Nc2cc(-c3ccc4ncnc(Nc5ccc(F)c(Cl)c5)c4c3)cnc2Cl)CC1 | -75.1% (active)
COc1cc(C2CC(c3ccc(C(F)(F)F)cc3)=Nc3c(N)nc(N)nc3N2)ccc1Oc1nc(Nc2ccc(F)cc2)nc(N(C)C)n1 (stereo not drawn) | -8.26% (active)
COc1ccc2[nH]c(=O)c(CSc3ccccc3Nc3nccc(-c4ccc5c(c4)OCO5)n3)cc2c1 | 66.5% (inactive)
Cc1cc(=O)oc2cc(OCC(O)CNN3C(=O)c4cccc5c(N6CCN(C)CC6)ccc(c45)C3=O)ccc12 (stereo not drawn) | 108% (inactive)
CC[C@]12C=CCN3CC[C@]4(C(=C(C(=O)OC)C1)Nc1cc(OC)c([C@@H]5[C@H]6O[C@H]6[C@@]6(CC)CC(C(=O)OC)=C7Nc8cc(OC)ccc8[C@@]78CCN5[C@@H]68)cc14)[C@@H]32 | 28.9% (inactive)
C#CCCCNCCNc1ccnc2cc(Cl)ccc12 | 50.4% (inactive)
CCOC(=O)/C(F)=C/C1CC1C(c1ccccc1)c1ccccc1 (stereo not drawn) | 36.2% (inactive)
S=C(NCCc1ccccc1)Nc1ccc(OCc2nc3ccc(Cl)cc3[nH]2)cc1 | 21.7% (inactive)

SMILES | growth
Cc1ccc(C(=O)C[n+]2cccc3c4ccccc4ccc32)cc1 | -10.3% (active)
CCCn1c(NC(=O)c2cccc(C(N)=O)c2)nc2cc(CN3CCCCC3)ccc21 | 82.5% (inactive)
CCC(=O)c1c2c(c3ccc4c5ccccc5ccc4n13)C(=O)c1ccccc1C2=O | 88.6% (inactive)
O=C1/C(=C/c2cnc(-c3ccccc3)s2)SC(=S)N1Cc1ccc2c(c1)OCO2 | 43.2% (inactive)
O=c1[nH]c2ccccc2cc1COc1ccc(Nc2nccc(-c3ccc(Cl)cc3)n2)cc1 | 89.6% (inactive)
O=C(/C=C1\C(=O)N(Cc2ccccc2)c2ccccc21)c1cc2ccccc2oc1=O | 29.6% (inactive)
COc1ccc(NC(=O)Cn2c(/C=C/c3cccc(Br)c3)nc3ccccc3c2=O)cc1 | 77.6% (inactive)
O=c1ccc(Cn2c(C(F)(F)F)cc3c(Cl)ncnc32)c[nH]1 | 37.2% (inactive)
CCCCC[C@@H]1C/C=C(\C)[C@@H](O)C(C)(C)C(=O)[C@@H](C)/C=C(\C)[C@@H]2C[C@H](O)C[C@](O)(CC(=O)O1)O2 | -21.2% (active)
COc1cc(NC(=O)CSc2nnc(-c3ccc(-c4nc5ccc(Cl)cc5[nH]4)cc3)o2)cc(OC)c1OC | 3.14% (active)
Cc1ccc(C2CC(c3ccc(S(=O)(=O)NCCNc4nc(N(C)C)nc(N5CCOCC5)n4)cc3)=Nc3c(N)nc(N)nc3N2)cc1 (stereo not drawn) | 24.2% (inactive)
CCCCNC(=S)Nc1ccc(OCc2nc3ccc(Cl)cc3[nH]2)cc1 | 3.25% (active)
Nc1nn2c(-c3cc4cc(Br)ccc4oc3=O)ccnc2c1N=Nc1ccc(S(N)(=O)=O)cc1 | 64.7% (inactive)
OCCn1cc(-c2nc3ccc4[nH]ncc4c3c3c2CCCC3)cn1 | 3.83% (active)
CN(C)CCCc1ccc(Nc2cnn(C)c(=O)c2Cl)cc1 | 82.8% (inactive)
Nc1cc2ccccc2c(=O)n1NC(=O)c1ccccc1 | -35.4% (active)
Cn1cc(-c2cc(N)n3nc(-c4c[nH]c5ccccc45)cc3n2)c2cc(Cl)ccc21 | -83.2% (active)
O=C(NC(=S)N1CCN(c2ncnc3c2cnn3-c2ccccc2)CC1)c1ccc(Br)cc1 | 78% (inactive)
O=C(N/N=C/c1ccc(B(O)O)s1)c1[nH]c2ccc(Br)cc2c1-c1ccccc1 | -95.9% (active)
